Reference: PubChem BioAssay (NCI)
The panel holds about 83,000 compounds, 20% with a hit somewhere; the sample as a whole holds those more often.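 Cells were grown in 96-well plates and exposed to the test compound at a single concentration for 48 hours; results are reported as percent growth, with values below 10 considered active.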 The source made the active and inactive calls.

System: MDA-MB-468 breast
Assay: NCI-60 one-dose screen, 48 h (100 = growth as untreated, 0 = no growth, -100 = all killed)
Conditions: 10 µM unless noted

SMILES | growth
O=C1/C(=C/c2cccc(Br)c2)COc2ccc(O)cc21 | 53.1% (inactive)
CC(CCC(=O)O)[C@H]1CCC2C3C(=O)C[C@@H]4CC(=O)CC[C@]4(C)C3CC(=O)[C@@]21C (stereo not given in full) | 112% (inactive)
NC(=S)CN1CCOCC1 | 104% (inactive)
C#Cc1ccc(NC(=O)Cc2ccc(/C=C/C(=O)c3nccn3C)cc2)cc1 | 33.8% (inactive)
CCOC(=O)c1nn(-c2ccc(S(N)(=O)=O)cc2)c2nc(C)cc(=O)n12 | 99% (inactive)
O=c1c2cc(Br)cc(Br)c2nc(-c2ccc(Cl)cc2)n1/N=C\c1ccccc1F | 79.1% (inactive)
CN(C)CCN1C(=O)c2ccc3c4c(ccc(c24)C1=O)C(=O)N(CCN=C=S)C3=O | -88.8% (active)
Nc1c(C(=O)Nc2cccc(C(F)(F)F)c2)sc2nc3c(cc12)C(O)CCC3 (stereo not given) | 22.4% (inactive)
CCCN1C2CCC1/C(=C\c1ccc(OC)cc1)C(=O)/C2=C/c1ccc(OC)cc1 | 55.9% (inactive)
COc1cc2c(cc1OC)C(=O)C(Br)CC2 (stereo not given) | 24.7% (inactive)
Cc1nn(-c2ccccc2)c(Oc2c(Cl)cccc2Cl)c1/C=N/N=c1\sc2ccccc2n1C | 39.7% (inactive)
O=C1NCc2ccc3c(-c4cccc(Cl)c4)c[nH]c3c21 | 26.5% (inactive)
COc1cccc(NCc2nnc(Nc3ccc(Cl)cc3)c3ccccc23)c1 | -21.9% (active)
Clc1ccc(-c2cc(-c3ccccc3)nc(N3CCN(CCCNc4ccnc5cc(Cl)ccc45)CC3)n2)cc1 | -34% (active)
Clc1ccc(CN2COc3c(ccc4cccnc34)C2)cc1Cl | -71.9% (active)
O=S(=O)(c1ccccc1)n1ccc(-c2ccc3c(c2)CCO3)n1 | 42.4% (inactive)
COC1=C(OC)C(=O)C(CCCCCCCCCCO)=C(C)C1=O | -34.8% (active)
COc1ccc(OC)c(NC(=O)/C(C#N)=C/c2ccco2)c1 | 85.2% (inactive)
Clc1ccc2c(NCCNc3nc(N4CCCC4)nc4ccccc34)ccnc2c1 | -49.2% (active)
CCn1c(SCC(=O)c2ccc(Br)cc2)nnc1-c1ccncc1 | 108% (inactive)

SMILES | growth
COc1cc(C(=O)/C=C/c2cccnc2Nc2ccccc2)cc(OC)c1OC | -93.8% (active)
O=C(Nc1ccc(C(=O)Nc2ccc(C3=NCCCN3)cc2)cc1)Nc1ccc(C2=NCCCN2)cc1 | 66.6% (inactive)
CC1=CNNc2c3ncnc-3ncn21 | 95.1% (inactive)
CCOC(=O)c1c(C)nc2c(c1N)C(=O)C(=O)N2Cc1ccc(OC)cc1 | 95% (inactive)
C/C=C(/C(=C/C)c1ccc(O)cc1)c1ccc(O)cc1 | -15.5% (active)
CCN1CCN(c2cc(C)nc(N(CCCNc3ccnc4cc(Cl)ccc34)Cc3ccc4c(c3)OCO4)n2)CC1 | -55.5% (active)
CCN1C(=O)N(CC)C2C1NC(=S)N2/N=C/C=C/c1ccccc1OC (stereo not given) | -0.348% (active)
Cc1nc2ccc(Cl)cn2c1-c1nnc(SCc2ccc([N+](=O)[O-])cc2)o1 | 48.9% (inactive)
CCN(CC)CC(=O)Nc1ccc2ncnc(Nc3ccc(Oc4cccc(F)c4)c(Cl)c3)c2c1 | 13.6% (inactive)
Cn1cnc([N+](=O)[O-])c1/C=C1\Oc2ccc(Cl)cc2C1=O | 79.8% (inactive)
N#CC1c2ccccc2-c2ccccc2N1C(=O)c1ccccc1 (stereo not given) | 32.9% (inactive)
CC(O)(CO)c1ccccc1 (stereo not given) | 99.6% (inactive)
COc1ccc(/C(=C/c2ccc3ccccc3c2)c2nn[nH]n2)cc1OC | 60.2% (inactive)
CCCCCCCn1cc2c(NCCc3ccccc3)ncnc2n1 | 105% (inactive)
CN1CCN(c2ccc3nc(-c4ccc5nc(-c6ccc(C(F)(F)F)cc6)[nH]c5c4)[nH]c3c2)CC1 | 50.6% (inactive)
O=C1CCC(N2C(=O)c3ccc(NS(=O)(=O)c4ccccc4OC(F)(F)F)cc3C2=O)C(=O)N1 (stereo not given) | 10.1% (inactive)
COc1cccc(N2CCN(c3ncnc4c3[nH]c3ccc(F)cc34)C[C@H]2C)c1 | 27.5% (inactive)
CN(C)c1ccc2c(c1)OC(N)=C(C#N)C2c1ccc2c(c1)CCCN2C (stereo not given) | 20.6% (inactive)
Nc1ccc2[nH]c(-c3ccccc3)cc(=O)c2c1 | 51% (inactive)
CN[C@@]12CC3(C=CC(=O)C=C3)O[C@]1(Cc1ccc(OC)cc1)N(C)C(=O)N2 | 23.7% (inactive)
